ELG1 DNA repair = inhibitors of ELG1-dependent DNA repair in HEK293T cells | HEK293T ELG1-luciferase reporter, luminescence, 16 h; DNA damage induced by 5-fluorouridine | Potency, µM (highest dose often 46.1 µM), for the others: at the top dose activity change, negative = inhibition, hits mostly inhibitors | 2.3% of 330,000 active | AID 504467; also: % is scaled to controls: 0 for no effect and ±100 for the full control effect; nearly all actives have a fitted effect of over 55% in size
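HEK293T cells expressing luciferase-tagged ELG1 (2,000/well) received 5-Fluorouridine plus compound or DMSO for 16 hr at 37 °C. Luciferase was read by ONE-Glo luminescence after 30 min at room temperature.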
MCF10A rereplic = inducers of DNA re-replication in MCF 10A breast cells; 2.9% of 350,000 active; MCF 10A DNA re-replication, Hoechst nuclear intensity, 48 h; Potency, µM (titrated, usually from 46.1 µM), for the others: at the highest dose activity, positive = re-replication, actives largely listed as activators; also: % of control where 0% means no effect; nearly all actives have a fitted effect of over 50% in size
A-T KAP1 phos = potential ataxia-telangiectasia treatment; F2112 A-T fibroblasts, KAP-1 phosphorylation AlphaLISA; neocarzinostatin DNA damage 30 min before lysis; Potency, µM (highest dose often 57.5 µM), for the others: at the highest dose activation, usual class: activators; 0.19% of 320,000 active; also: % of control where 0% means no effect; nearly all actives have a fitted effect of over 45% in size
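hTERT-immortalized A-T patient fibroblasts (F2112), 500 cells/well in OPTI-MEM, 1% FBS, got compounds for 60 min, then NCS for 30 min at 37C. Lysates were then assayed for phospho-KAP-1 by AlphaLISA (anti-pKAP1 donor, anti-KAP1 acceptor beads), 6 hr at 25C.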
ELG1 genotoxic = inducers of genotoxicity in HEK293T ELG1-luciferase cells. HEK293T ELG1-luciferase reporter, luminescence, 16 h. Potency, µM (highest dose often 46 µM), without a hit: at the highest dose activity change, positive = activation, actives largely listed as activators. 1.3% of 330,000 active. AID 504466; also: % of control where 0% means no effect; nearly all actives have a fitted effect of over 60% in size
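DMSO vehicle served as control against compound-treated ELG1-luciferase HEK293T cells; exposure lasted 16 hr at 37 °C and 5% CO2, followed by ONE-Glo luminescence detection after 30 min.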
SW480 rereplic = inducers of DNA re-replication in SW480 colon cancer cells | SW480 DNA re-replication, Hoechst DNA content imaging, 48 h | Potency, µM (titrated, usually from 46.1 µM), inactives show top-dose re-replication activation, usual class: activators | 1.8% of 340,000 active | AID 624297; also: % of control where 0% means no effect; nearly all actives have a fitted effect of over 55% in size
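Compounds, transferred as 23 nL by pin tool, were incubated with cells for 48 hr; DNA content per nucleus was then quantified by Hoechst staining and fluorescence plate imaging.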
p53 reactivator = mutant p53 re-activation in reporter cells. H1299 p53-A138V BP100-luciferase reporter, luminescence, 24 h. Potency, µM (titrated, usually from 92.2 µM), inactives show top-dose activity change, positive = activation, most hits filed as activators. 0.063% of 320,000 active. AID 504706; also: % of control where 0% means no effect; nearly all actives have a fitted effect of over 45% in size
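H1299 (p53-null), stable ts p53-A138V + BP100-Luc; 1000 cells/well, Opti-MEM/10% FBS; cpd 4 pt, 1:5; 24 h, 37 deg C, 5% CO2; detection reagent 10 min RT; luminescence.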
An asterisk follows results filed as active; [ ] = remark or other dose. An excerpt weighted towards active compounds, which were near 7.1% of everything screened. Calls follow the shape of the dose curve; as a rule, active = well fitted curve in the direction sought with a large enough effect; inconclusive = small, poorly fitted or top-dose-only effect, or another doubt; inactive = no such curve, though single readings can be large; an effect the other way counts as inactive or inconclusive. Potency is read from the fitted curve at half-maximal effect.

`COc1ccc(NC2=C(Cl)C(=O)N(CCc3ccccc3)C2=O)c(OC)c1` gave ELG1 DNA repair inconclusive, MCF10A rereplic -2%, A-T KAP1 phos -18%, ELG1 genotoxic 12%, SW480 rereplic -7% and p53 reactivator inconclusive.
`CCCc1cc2c(=O)c(-c3ccc4c(c3)OCCO4)coc2cc1OC(=O)c1ccco1` gave ELG1 DNA repair inconclusive, MCF10A rereplic -2%, A-T KAP1 phos -7%, ELG1 genotoxic 18%, SW480 rereplic 0% and p53 reactivator inconclusive.
O=S(=O)(c1ccc(F)cc1)N1CCCN(c2nccc(C(F)(F)F)n2)CC1 was read as ELG1 DNA repair -6%, MCF10A rereplic 12%, A-T KAP1 phos 0%, ELG1 genotoxic -3%, SW480 rereplic 3% and p53 reactivator 2%.
COc1ccc(Cn2c(N)c(C#N)c3nc4ccccc4nc32)cc1OC was read as ELG1 DNA repair -7%, MCF10A rereplic inconclusive, A-T KAP1 phos 1%, ELG1 genotoxic 11%, SW480 rereplic 10µM* and p53 reactivator -5%.
Screening COc1ccc(C2=NN(c3ccccc3)C(c3cn(CCC(=O)O)nc3-c3ccccc3)C2)cc1 (stereo unspecified) returned ELG1 DNA repair inconclusive, MCF10A rereplic inconclusive, A-T KAP1 phos inconclusive, ELG1 genotoxic 4%, SW480 rereplic 4% and p53 reactivator -4%.
Screening CCc1cc(=O)oc2cc(C)cc(OCC(=O)NCCc3c[nH]c4ccccc34)c12 returned ELG1 DNA repair 5.8µM*, MCF10A rereplic 3%, A-T KAP1 phos -12%, ELG1 genotoxic -2% and SW480 rereplic inconclusive.
Screening COc1ccc(-c2cc(-c3ccc(O)cc3)nc(N)c2C#N)cc1 returned ELG1 DNA repair 8%, MCF10A rereplic inconclusive, A-T KAP1 phos 10%, ELG1 genotoxic 5% and SW480 rereplic 22%.
`Cn1c(=O)[nH]c(=O)c2c1nc(N1CCN(CCO)CC1)n2Cc1ccccc1Cl` gave ELG1 DNA repair 2%, MCF10A rereplic 0.65µM*, A-T KAP1 phos 6%, ELG1 genotoxic 3% and SW480 rereplic -16%.
Screening CCNc1nc2c(c(=O)n(Cc3ccccc3)c(=O)n2C)n1Cc1ccccc1 returned ELG1 DNA repair 13µM*, MCF10A rereplic -9%, A-T KAP1 phos 3%, ELG1 genotoxic 1%, SW480 rereplic -7% and p53 reactivator -8%.
For C[C@@H]1CN([C@@H](C)CO)C(=O)c2cc(NS(=O)(=O)c3cccs3)ccc2O[C@H]1CN(C)Cc1ccc(C(F)(F)F)cc1 the results were ELG1 DNA repair 16µM*, MCF10A rereplic -3%, A-T KAP1 phos -4%, ELG1 genotoxic -3%, SW480 rereplic 2% and p53 reactivator -11%.
Screening CCOc1cc(OCC)c(C(=O)CCC(=O)O)cc1OCC returned MCF10A rereplic 7% and SW480 rereplic -6%.
CCNC(=S)N(Cc1cc2c(C)ccc(C)c2[nH]c1=O)C1CCCC1 was read as ELG1 DNA repair 27%, MCF10A rereplic inconclusive, A-T KAP1 phos 11%, ELG1 genotoxic 5%, SW480 rereplic 3.7µM* and p53 reactivator -2%.
`c1ccc(-c2nc(-c3nccc4ccccc34)oc2-c2ccccc2)cc1` gave ELG1 DNA repair inconclusive, MCF10A rereplic inconclusive, A-T KAP1 phos 27%, ELG1 genotoxic inconclusive, SW480 rereplic 7.3µM* and p53 reactivator 20%.
`Cc1cccc(NS(=O)(=O)c2ccc(C)c(C(=O)NNC(=O)c3csc(N4CCOCC4)n3)c2)c1` gave MCF10A rereplic inconclusive and SW480 rereplic -3%.

Assay outcomes: PubChem, National Center for Advancing Translational Sciences (NCATS)
